Assay results from the supplement of paper PMC6555819.

Key:
Assay in all cases: PBM binding z-score (relative to random genomic background probes); higher = stronger binding; sequences stand for … in GC…GCGATTGACAGCGTAGAATGAAGG
[1] = test system: RARb homodimer (NR concentration 270 nM)
In short: (§1)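 Random background probes are the reference for binding z-scores. These scores derive from regression-normalized fluorescence on custom Agilent 4×180K protein-binding microarrays incubated 1 h with ligand-free nuclear receptor dimers. Binding was detected with antibodies against each partner (one per run).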

[2] = test system: RARg:RXRa (NR concentration 270 nM, RXRa partner concentration 90 nM)
In short: as §1

[3] = test system: RARg homodimer (NR concentration 270 nM)
In short: as §1

[4] = test system: RXRa DBDmut IVT, anti-RXR (DBD mutation: RXRa K156A/R161A, NR concentration 90 nM)
In short: as §1

[5] = test system: RXRa homodimer (NR concentration 180 nM)
In short: as §1

[6] = test system: THRa:RXRa (NR concentration 90 nM, RXRa partner concentration 90 nM)
In short: as §1

[7] = test system: THRa homodimer (NR concentration 90 nM)
In short: as §1

[8] = test system: VDR:RXRa (NR concentration 270 nM, RXRa partner concentration 90 nM)
In short: as §1

[9] = test system: VDR homodimer (NR concentration 270 nM)
In short: as §1

| Sequence | PBM binding z-score [1] | PBM binding z-score [2] | PBM binding z-score [3] | PBM binding z-score [4] | PBM binding z-score [5] | PBM binding z-score [6] | PBM binding z-score [7] | PBM binding z-score [8] | PBM binding z-score [9] |
| --- | --- | --- | --- | --- | --- | --- | --- | --- | --- |
| GCGACTGGGGCAAAGCAGGTTACCACAAGGTTGG | 1.08 | 0.456 | 0.439 | -0.219 | 0.39 | 3.04 | -0.328 | 0.0392 | -0.626 |
| TGAATGAGGTTAAAGATCAGGGCACGTGGCGTCG | 1.91 | 2.84 | 1.59 | 0.869 | 3.95 | 3.35 | 1.32 | 2.19 | 1.03 |
| GCTAGTTGGTCAGTAAAAGGTCACAGACCGGTCG | 5.24 | 5.64 | 5.2 | 0.262 | 5.7 | 3.79 | 1.68 | 3.94 | 1.13 |
| CCTAGCAGGCCCGGGTCACTCAAGCATTTCGCTT | 2.02 | 1.96 | 1.46 | -0.519 | 2.43 | 2.71 | 1.3 | 1.43 | 0.294 |
| ATACCAAGGTGATCGTGGGGTCGTTGATACTAAC | 1.69 | 2.14 | 0.593 | 0.817 | 2.34 | 3.15 | 1.93 | 3.44 | 2.92 |
| CGTCCAAGGTCATAGGAGGTCAGTGAGGACAGAT | 5.13 | 6.73 | 7.15 | 4.28 | 6.16 | 5.22 | 4.53 | 7.07 | 5.81 |
| CTCGAAAGGTCGTGCTCAGGTAAGTATACCAAAC | 2.92 | 4.8 | 4.35 | 2.12 | 5.15 | 3.62 | 0.655 | 3.36 | 1.17 |
| CAGCGTAGGTCAGGGCCAGTATAGGAGGAACGTT | 2.49 | 3.4 | 4.22 | -0.29 | 2.04 | 1.24 | -0.0112 | 0.388 | -0.494 |
| AGAACGAGTGCAATGAGTTGATAGCACGGGTGGC | -0.553 | 0.1 | -0.109 | 2.82 | 0.283 | -0.264 | -1.03 | 4.09 | 4.06 |
| AGAATGAGGTTATATGTAGATCAGGGAAGAAAGT | 1.34 | 1.69 | 1.09 | 1.74 | 2.1 | 2.44 | 1.22 | 1.43 | 1.24 |
| GCAACGAGGGCAAGTTGATAGCAGAGTTTGATGG | 1.66 | 1.61 | 1.77 | 2.2 | 0.98 | 1.36 | 0.152 | 0.955 | 1.66 |
| GCCACTGGGGCATCAGCAGGTTACCATAACTTAA | 0.865 | 0.714 | 0.439 | -0.45 | 0.212 | 0.803 | -0.0926 | -0.378 | -0.602 |
| GATAGAGGGTCAGCTAGAGGCCAGAGTATGGAAA | 3.28 | 6.38 | 4.5 | 0.579 | 3.71 | 2.39 | -0.103 | 2.45 | 0.387 |
